# Measured values reported in PubChem BioAssay (NCI).
# Values joined by “and” are separate entries in the source; they are usually repeats but may differ in a detail not shown here. Identical values can stand only once. Compounds without any hit were thinned out: in the full panel of roughly 83,000, 20% have a hit.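 In brief: 96-well plates, 48 h treatment, single concentration, percent growth endpoint.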 Active and inactive are the calls of the source. How the source made its calls: active means growth percent below 10; inactive means the rest.
# Columns and labels:
# Assay in all cases: NCI-60 one-dose screen, 48 h (100 = growth as untreated, 0 = no growth, -100 = all killed)
# HCT-15 colon = details: 10 µM
# HT29 colon = details: 10 µM
# SNB-75 CNS = details: 10 µM
# SNB-19 CNS = details: 10 µM
# U251 CNS = details: 10 µM
# PC-3 prostate = details: 10 µM
# SK-MEL-5 melanoma = details: 10 µM
# UACC-62 melanoma = tested on: UACC-62 melanoma
# LOX IMVI melanoma = details: 10 µM
# SK-MEL-28 melanoma = details: 10 µM
SMILES,growth (HCT-15 colon),growth (HT29 colon),growth (SNB-75 CNS),growth (SNB-19 CNS),growth (U251 CNS),growth (PC-3 prostate),growth (SK-MEL-5 melanoma),growth (UACC-62 melanoma; 10 µM unless noted),growth (LOX IMVI melanoma),growth (SK-MEL-28 melanoma),growth (UACC-62 melanoma; 10 µM),growth (UACC-62 melanoma; 100 µM)
Nc1ccc(N)c([N+](=O)[O-])c1,109% (inactive),121% (inactive),102% (inactive),99.5% (inactive),107% (inactive),102% (inactive),95.2% (inactive),98.5% (inactive),100% (inactive),115% (inactive),–,–
c1ccc(Cc2ccccc2)cc1,99% (inactive),118% (inactive),98.9% (inactive),104% (inactive),103% (inactive),82.8% (inactive),116% (inactive),103% (inactive),99.5% (inactive),112% (inactive),–,–
Cc1c(C(=O)O)c(=O)n(-c2ccccc2)n1C,107% (inactive),112% (inactive),109% (inactive),111% (inactive),115% (inactive),101% (inactive),113% (inactive),108% (inactive),99.5% (inactive),122% (inactive),–,–
CC1(C)/C(=C\CO)C2CCC1C2 (configuration not stated),105% (inactive),109% (inactive),93.2% (inactive),106% (inactive),105% (inactive),95% (inactive),102% (inactive),97.3% (inactive),107% (inactive),115% (inactive),–,–
CCC/C=C(\C)C(C)(C#N)C(=O)OCC (configuration not stated),113% (inactive),109% (inactive),87.8% (inactive),102% (inactive),102% (inactive),101% (inactive),103% (inactive),102% (inactive),99.9% (inactive),109% (inactive),–,–
c1ccc2c(N3CCCCC3)ncnc2c1,99.6% (inactive),76.2% (inactive),140% (inactive),99.4% (inactive),93% (inactive),87.3% (inactive),91.8% (inactive),91.3% (inactive),92.8% (inactive),115% (inactive),–,–
CCCC1(c2ccccc2)NC(=O)NC1=O (configuration not stated),108% (inactive),111% (inactive),86.5% (inactive),105% (inactive),113% (inactive),99% (inactive),99.3% (inactive),97.4% (inactive),105% (inactive),104% (inactive),–,–
OCc1ccc(-c2ccc(-c3ccc(CO)s3)o2)s1,51% (inactive),-26.5% (active),58.8% (inactive),78.4% (inactive),15.3% (inactive),73.1% (inactive),60.6% (inactive),-35% (active),73.2% (inactive),–,–,–
CC(=O)OCCC(C)CCC=C(C)C (configuration not stated),92.5% (inactive),105% (inactive),95.9% (inactive),103% (inactive),102% (inactive),92.3% (inactive),101% (inactive),97.8% (inactive),103% (inactive),113% (inactive),–,–
CCCCC1(CC)COC(CCC)OC1 (configuration not stated),91.7% (inactive),103% (inactive),99.1% (inactive),99.9% (inactive),94.7% (inactive),82% (inactive),103% (inactive),96.6% (inactive),97.3% (inactive),115% (inactive),–,–
N#C/C(=C\c1cc(O)c(O)c(O)c1)C(N)=O,88.6% (inactive),103% (inactive),-17.7% (active),101% (inactive),93% (inactive),46.5% (inactive),101% (inactive),98.1% (inactive),92.3% (inactive),–,–,–
CC(=O)Oc1ccc(Br)cc1C(=O)O,102% (inactive),107% (inactive),101% (inactive),95% (inactive),105% (inactive),92.2% (inactive),104% (inactive),98.6% (inactive),94.6% (inactive),124% (inactive),–,–
CCCC(=O)c1cc(C)ccc1OC,100% (inactive),107% (inactive),94.9% (inactive),114% (inactive),115% (inactive),91.3% (inactive),104% (inactive),95.5% (inactive),109% (inactive),105% (inactive),–,–
CCOC(=O)CCCS(C)(=O)=O,104% (inactive),105% (inactive),86.2% (inactive),100% (inactive),105% (inactive),87.9% (inactive),102% (inactive),93.7% (inactive),98.8% (inactive),104% (inactive),–,–
CC(O)COc1ccc(-c2ccccc2)cc1 (configuration not stated),96.3% (inactive),116% (inactive),102% (inactive),98.4% (inactive),99.7% (inactive),101% (inactive),99.1% (inactive),92.4% (inactive),101% (inactive),103% (inactive),–,–
O=C1Cc2cc(O)ccc2O1,117% (inactive),104% (inactive),86% (inactive),107% (inactive),103% (inactive),107% (inactive),101% (inactive),101% (inactive),83.1% (inactive),108% (inactive),–,–
COc1cc2c3cc1Oc1c(OC)c(OC)cc4c1C(Cc1ccc(O)c(c1)Oc1ccc(cc1)CC3N(C)CC2)N(C)CC4 (configuration not stated),6.32% (active),-21.8% (active),33.3% (inactive),27.2% (inactive),-95.9% (active),1.26% (active),-98.2% (active),–,-90.5% (active),-80.8% (active),27.6% (inactive),98.2% (inactive) and -80.6% (active)
O=C(O)/C=C/c1ccc2c(c1)CCC2,99.5% (inactive),104% (inactive),100% (inactive),105% (inactive),99.3% (inactive),103% (inactive),105% (inactive),103% (inactive),102% (inactive),104% (inactive),–,–
COC(=O)c1ccccc1Br,99.6% (inactive),110% (inactive),80.5% (inactive),96.4% (inactive),106% (inactive),80% (inactive),107% (inactive),94.4% (inactive),98.4% (inactive),159% (inactive),–,–
CSC[C@H](NC(=O)COc1cccc2cnccc12)C(=O)NC(Cc1ccccc1)C(O)C(=O)N1CSC[C@H]1C(=O)NC(C)(C)C (some centres not stated),96.3% (inactive),108% (inactive),-20.5% (active),103% (inactive),102% (inactive),96.3% (inactive),102% (inactive),98.3% (inactive),102% (inactive),–,–,–
CCOC(=O)CCCC(=O)OCC,104% (inactive),110% (inactive),87.8% (inactive),106% (inactive),99.9% (inactive),100% (inactive),106% (inactive),102% (inactive),98.9% (inactive),109% (inactive),–,–
COc1cc2c3c(n(C)c(=O)c2cc1OC)-c1cc2c(cc1C3=O)OCO2,81% (inactive),47.4% (inactive),10.5% (inactive),54.6% (inactive),36% (inactive),46.8% (inactive),63.6% (inactive),40.1% (inactive),39.9% (inactive),–,–,–
O=C(O)c1ccc(S(=O)(=O)O)cc1,102% (inactive),107% (inactive),94.9% (inactive),106% (inactive),103% (inactive),88.2% (inactive),110% (inactive),102% (inactive),97.3% (inactive),109% (inactive),–,–
COC(=O)c1cccc(Br)c1,101% (inactive),115% (inactive),96.5% (inactive),107% (inactive),109% (inactive),86.4% (inactive),106% (inactive),97.2% (inactive),108% (inactive),118% (inactive),–,–
O=C(Cc1ccccc1)Cc1ccccc1,103% (inactive),108% (inactive),99.5% (inactive),101% (inactive),96.7% (inactive),103% (inactive),96.5% (inactive),97% (inactive),103% (inactive),108% (inactive),–,–
CCOC(=O)c1cc2cccc(OC)c2oc1=O,97.3% (inactive),113% (inactive),99.5% (inactive),105% (inactive),105% (inactive),106% (inactive),105% (inactive),89.8% (inactive),104% (inactive),116% (inactive),–,–
CC(=O)OCC1CCCO1 (configuration not stated),100% (inactive),101% (inactive),96.1% (inactive),105% (inactive),103% (inactive),108% (inactive),101% (inactive),99.8% (inactive),98% (inactive),108% (inactive),–,–
NC(=S)N/N=C/c1ccc(N)cc1,102% (inactive),107% (inactive),96.1% (inactive),104% (inactive),96.6% (inactive),82.2% (inactive),99.8% (inactive),95.8% (inactive),91.5% (inactive),112% (inactive),–,–
CCCC(C)OCC(=O)O (configuration not stated),104% (inactive),109% (inactive),85.8% (inactive),100% (inactive),93.5% (inactive),98.4% (inactive),99.8% (inactive),110% (inactive),99.1% (inactive),97.9% (inactive),–,–
